Measured values from PubChem BioAssay AID1159580 (chemical genetic matrix, 2015).
Several values for one entry are separate records, joined by “and”; a condition that tells them apart may be missing. Equal entries are not always repeated. Screen size: about 5,500 compounds; about 2,000 (36%) were called active. Not shown: some 18% with an inconclusive outcome. No stated cut-off is given here; in the data, active means normalized growth mostly below about 0.91 (no sharp cut-off); inconclusive means no clear call, values can overlap the other calls; inactive means mostly above about 0.92. Some of the results follow. Where a structure was tested more than once in an assay, its records may differ in their call.

Experiment: chemical genetic growth profiling, strain panel (AID 1159580);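 further: tested at 20 µM; growth read once vehicle control cultures reached saturation at 30 °C; 1 = growth at the plate median or of vehicle wells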
Settings: S. cerevisiae deletion strains, growth OD

In the case of `O=c1[nH]cc(F)c(=O)[nH]1`, the normalized growth (locus YAL021C, strain ccr4, stronger effect = lower value) is reported as 0.841 (active), the normalized growth (locus YAL026C, strain drs2, stronger effect = lower value) is reported as 0.445 (active) and the normalized growth (locus YAL030W, strain snc1, stronger effect = lower value) is reported as 0.642 (active). For the same molecule, the normalized growth (locus YAL040C, strain CLN3, stronger effect = lower value) was 1.05 (inactive), the normalized growth (locus YBL061C, strain skt5, stronger effect = lower value) was 0.689 (active) and the normalized growth (locus YBR009C, strain hhf1, stronger effect = lower value) was 0.458 (active). The normalized growth (locus YBR021W, strain FUR4, stronger effect = lower value) was 0.81 (active), the normalized growth (locus YBR023C, strain chs3, stronger effect = lower value) was 0.678 (active) and the normalized growth (locus YBR171W, strain sec66, stronger effect = lower value) was 1.09 (inactive). The normalized growth (locus YBR229C, strain ROT2, stronger effect = lower value) was 1.01 (inactive), the normalized growth (locus YBR231C, strain swc5, stronger effect = lower value) was 0.639 (active) and the normalized growth (locus YBR279W, strain paf1, stronger effect = lower value) was 0.555 (active). The normalized growth (locus YCL011C, strain gbp2, stronger effect = lower value) was 0.509 (active), the normalized growth (locus YCL016C, strain dcc1, stronger effect = lower value) was 0.586 (active) and the normalized growth (locus YCL029C, strain bik1, stronger effect = lower value) was 0.717 (active). The normalized growth (locus YCL061C, strain MRC1, stronger effect = lower value) was 0.702 (active), the normalized growth (locus YCL069W, strain vba3, stronger effect = lower value) was 0.484 (active) and the normalized growth (locus YCR088W, strain abp1, stronger effect = lower value) was 0.651 (active). The normalized growth (locus YDL005C, strain med2, stronger effect = lower value) was 0.977 (inactive), the normalized growth (locus YDL035C, strain GPR1, stronger effect = lower value) was 0.591 (active) and the normalized growth (locus YDL040C, strain nat1, stronger effect = lower value) was 0.869 (active). For the same molecule, the normalized growth (locus YDL074C, strain BRE1, stronger effect = lower value) was 0.847 (inactive), the normalized growth (locus YDL101C, strain DUN1, stronger effect = lower value) was 0.955 (inactive) and the normalized growth (locus YDL185W, strain tfp1, stronger effect = lower value) was 1 (inactive). The normalized growth (locus YDL192W, strain arf1, stronger effect = lower value) was 0.715 (active), the normalized growth (locus YDR001C, strain nth1, stronger effect = lower value) was 0.747 (active) and the normalized growth (locus YDR069C, strain doa4, stronger effect = lower value) was 0.636 (active). The normalized growth (locus YDR101C, strain arx1, stronger effect = lower value) was 0.64 (active), the normalized growth (locus YDR137W, strain rgp1, stronger effect = lower value) was 0.629 (active) and the normalized growth (locus YDR150W, strain NUM1, stronger effect = lower value) was 0.957 (inactive) and 0.85 (active). The normalized growth (locus YDR159W, strain sac3, stronger effect = lower value) was 1.3 [resistant] (active), the normalized growth (locus YDR162C, strain NBP2, stronger effect = lower value) was 0.693 (active) and the normalized growth (locus YDR195W, strain ref2) was 0.63 (active). For the same molecule, the normalized growth (locus YDR297W, strain sur2, stronger effect = lower value) was 0.676 (active), the normalized growth (locus YDR318W, strain mcm21, stronger effect = lower value) was 0.701 (active) and the normalized growth (locus YDR334W, strain swr1, stronger effect = lower value) was 0.741 (active). The normalized growth (locus YDR335W, strain msn5, stronger effect = lower value) was 0.538 (active), the normalized growth (locus YDR363W, strain ESC2, stronger effect = lower value) was 0.864 (active) and the normalized growth (locus YDR388W, stronger effect = lower value) was 0.753 (active). The normalized growth (locus YDR392W, strain spt3, stronger effect = lower value) was 0.476 (active), the normalized growth (locus YDR502C, strain sam2, stronger effect = lower value) was 0.657 (active) and the normalized growth (locus YEL003W, strain gim4, stronger effect = lower value) was 0.518 (active). The normalized growth (locus YEL037C, strain rad23, stronger effect = lower value) was 0.539 (active), the normalized growth (locus YEL061C, strain CIN8 (second series), stronger effect = lower value) was 0.728 (active) and the normalized growth (locus YER002W, strain NOP16, stronger effect = lower value) was 1.04 (inactive). For the same molecule, the normalized growth (locus YER015W, strain faa2, stronger effect = lower value) was 0.702 (active), the normalized growth (locus YER016W, strain bim1, stronger effect = lower value) was 0.629 (active) and the normalized growth (locus YER110C, stronger effect = lower value) was 1.01 (inactive). For the same molecule, the normalized growth (locus YER111C, strain swi4, stronger effect = lower value) was 0.858 (active), the normalized growth (locus YER155C, strain BEM2 (second series), stronger effect = lower value) was 0.535 (active) and the normalized growth (locus YER155C, strain BEM2, stronger effect = lower value) was 1.01 (inactive). For the same molecule, the normalized growth (locus YER167W, strain BCK2, stronger effect = lower value) was 0.795 (active), the normalized growth (locus YFR010W, strain ubp6, stronger effect = lower value) was 0.598 (active) and the normalized growth (locus YGL078C, strain dbp3, stronger effect = lower value) was 0.571 (active). The normalized growth (locus YGL086W, strain mad1, stronger effect = lower value) was 0.743 (active), the normalized growth (locus YGL167C, strain pmr1, stronger effect = lower value) was 1.03 (inactive) and the normalized growth (locus YGL173C, strain kem1, stronger effect = lower value) was 0.719 (active). The normalized growth (locus YGL227W, strain vid30, stronger effect = lower value) was 0.856 (active), the normalized growth (locus YGL240W, strain doc1, stronger effect = lower value) was 0.901 (inactive) and the normalized growth (locus YGL248W, strain PDE1, stronger effect = lower value) was 0.71 (active). The normalized growth (locus YGL253W, strain hxk2, stronger effect = lower value) was 0.328 (active), the normalized growth (locus YGR135W, strain pre9, stronger effect = lower value) was 0.871 (active) and the normalized growth (locus YGR229C, strain SMI1, stronger effect = lower value) was 0.948 (inactive). For the same molecule, the normalized growth (locus YGR252W, strain gcn5, stronger effect = lower value) was 0.757 (active), the normalized growth (locus YHR013C, strain ard1, stronger effect = lower value) was 0.846 (inactive) and the normalized growth (locus YHR027C, strain rpn1, stronger effect = lower value) was 0.625 (active). The normalized growth (locus YHR030C, strain SLT2, stronger effect = lower value) was 0.918 (active) and 0.61 (active), the normalized growth (locus YHR079C, strain IRE1 (second series), stronger effect = lower value) was 0.665 (active) and the normalized growth (locus YHR079C, strain IRE1, stronger effect = lower value) was 0.553 (active). The normalized growth (locus YHR094C, strain hxt1, stronger effect = lower value) was 0.944 (inactive), the normalized growth (locus YHR129C, strain ARP1, stronger effect = lower value) was 0.896 (active) and the normalized growth (locus YHR142W, strain chs7, stronger effect = lower value) was 0.484 (active). The normalized growth (locus YHR200W, strain rpn10, stronger effect = lower value) was 0.906 (active), the normalized growth (locus YIL066C, strain RNR3, stronger effect = lower value) was 0.848 (active) and the normalized growth (locus YIL073C, strain SPO22, stronger effect = lower value) was 0.762 (inactive). For the same molecule, the normalized growth (locus YIL125W, strain kgd1, stronger effect = lower value) was 0.851 (active), the normalized growth (locus YIR030C, strain dcg1, stronger effect = lower value) was 0.838 (active) and the normalized growth (locus YJL092W, strain hpr5, stronger effect = lower value) was 0.476 (active). The normalized growth (locus YJL095W, strain BCK1 (second series), stronger effect = lower value) was 0.689 (active), the normalized growth (locus YJL095W, strain BCK1, stronger effect = lower value) was 0.661 (active) and 0.616 (active) and the normalized growth (locus YJL115W, strain asf1, stronger effect = lower value) was 0.697 (active). The normalized growth (locus YJL129C, strain trk1, stronger effect = lower value) was 0.642 (active), the normalized growth (locus YJL134W, strain LCB3, stronger effect = lower value) was 1.04 (inactive) and the normalized growth (locus YJL154C, strain vps35, stronger effect = lower value) was 0.756 (active). The normalized growth (locus YJL164C, strain tpk1, stronger effect = lower value) was 0.463 (active), the normalized growth (locus YJL166W, strain qcr8, stronger effect = lower value) was 0.577 (active) and the normalized growth (locus YJL168C, strain set2, stronger effect = lower value) was 1.02 (inactive). For the same molecule, the normalized growth (locus YJL187C, strain SWE1 (second series), stronger effect = lower value) was 0.722 (active), the normalized growth (locus YJL187C, strain SWE1, stronger effect = lower value) was 0.77 (active) and the normalized growth (locus YJR043C, strain POL32, stronger effect = lower value) was 0.669 (active). For the same molecule, the normalized growth (locus YJR066W, strain TOR1, stronger effect = lower value) was 0.532 (active) and the normalized growth (locus YJR075W, strain HOC1, stronger effect = lower value) was 0.835 (active).
